Laboratory results from PubChem BioAssay.
Active and inactive are the calls of the source. Unless noted, the rule behind the calls is not given here.

Experiments:
[1] = anti-His antibody binders, primary screen, artefact control for SMM control protein annotation, biochemical, small-molecule microarray, 635 nm fluorescence (AID 1128); conditions: anti-His Alexa647 antibody binding, higher = more signal;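 note: score merges feature fluorescence with signal-to-noise for each printed compound spot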
[2] = tested on: Human papillomavirus type 1a E7 protein (residues 1-88); assay: HPV1a E7 small-molecule binders, primary screen, biochemical, small-molecule microarray, residues 1-88, 635 nm (AID 1129); conditions: small-molecule microarray binding, fluorescence 635 nm; higher = more signal
[3] = molecular target: Focal adhesion kinase 1 (Homo sapiens) (UniProt Q05397); assay: small-molecule microarray binders of FAK, primary screen, biochemical, 635/667 nm fluorescence, BSA, DTT (AID 1130); conditions: PTK2 binding, 635 nm fluorescence, higher = more signal;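 note: composite of spot emission at 667 nm and signal to noise over triplicate slides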
Focal adhesion kinase 1 (Homo sapiens), sequence (Q05397 whole entry, looked up): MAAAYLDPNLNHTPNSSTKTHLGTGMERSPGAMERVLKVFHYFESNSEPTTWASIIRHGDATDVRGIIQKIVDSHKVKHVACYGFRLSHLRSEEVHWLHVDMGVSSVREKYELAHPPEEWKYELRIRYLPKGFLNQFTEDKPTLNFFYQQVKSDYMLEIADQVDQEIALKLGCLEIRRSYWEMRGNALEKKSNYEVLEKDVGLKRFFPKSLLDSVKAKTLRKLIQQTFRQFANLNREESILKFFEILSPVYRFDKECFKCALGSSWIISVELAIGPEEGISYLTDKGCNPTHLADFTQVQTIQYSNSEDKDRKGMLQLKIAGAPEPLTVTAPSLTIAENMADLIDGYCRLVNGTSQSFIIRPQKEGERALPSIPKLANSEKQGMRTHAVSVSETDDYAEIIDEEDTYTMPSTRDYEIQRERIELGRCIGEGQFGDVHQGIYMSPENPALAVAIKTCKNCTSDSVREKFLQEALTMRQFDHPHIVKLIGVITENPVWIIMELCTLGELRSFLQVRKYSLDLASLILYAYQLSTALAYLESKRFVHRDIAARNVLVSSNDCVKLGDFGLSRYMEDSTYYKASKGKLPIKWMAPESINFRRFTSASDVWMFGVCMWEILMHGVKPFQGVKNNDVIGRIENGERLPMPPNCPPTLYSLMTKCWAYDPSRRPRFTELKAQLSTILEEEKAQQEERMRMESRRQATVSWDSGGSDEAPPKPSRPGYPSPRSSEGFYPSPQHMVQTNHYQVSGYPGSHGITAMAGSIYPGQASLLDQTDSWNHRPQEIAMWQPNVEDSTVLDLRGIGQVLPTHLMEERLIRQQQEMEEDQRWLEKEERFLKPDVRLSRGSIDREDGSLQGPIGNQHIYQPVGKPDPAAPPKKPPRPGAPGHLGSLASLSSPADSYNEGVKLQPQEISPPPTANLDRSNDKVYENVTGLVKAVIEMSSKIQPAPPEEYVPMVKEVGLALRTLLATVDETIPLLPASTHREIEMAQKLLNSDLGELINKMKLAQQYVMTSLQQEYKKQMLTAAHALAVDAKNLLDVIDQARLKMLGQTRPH

[4] = tested on: Fibrinogen (Alexa647-labelled); assay: fibrinogen binders on compound microarrays, profiling panel, artefact control for SMM control-protein annotation, biochemical, small-molecule microarray, 635/667 nm fluorescence (AID 1131); conditions: fibrinogen-A647 binding fluorescence, higher = more signal;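 note: z-score merges 667 nm fluorescence with per-spot signal-to-noise over triplicate slides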
[5] = molecular target: Follistatin (Homo sapiens) (UniProt P19883); assay: follistatin binders on small-molecule microarrays, primary screen, biochemical, small-molecule microarray, 635/667 nm fluorescence (AID 1132); conditions: FST binding, 635 nm fluorescence, higher = more signal
Follistatin (Homo sapiens), sequence (P19883 whole entry, looked up): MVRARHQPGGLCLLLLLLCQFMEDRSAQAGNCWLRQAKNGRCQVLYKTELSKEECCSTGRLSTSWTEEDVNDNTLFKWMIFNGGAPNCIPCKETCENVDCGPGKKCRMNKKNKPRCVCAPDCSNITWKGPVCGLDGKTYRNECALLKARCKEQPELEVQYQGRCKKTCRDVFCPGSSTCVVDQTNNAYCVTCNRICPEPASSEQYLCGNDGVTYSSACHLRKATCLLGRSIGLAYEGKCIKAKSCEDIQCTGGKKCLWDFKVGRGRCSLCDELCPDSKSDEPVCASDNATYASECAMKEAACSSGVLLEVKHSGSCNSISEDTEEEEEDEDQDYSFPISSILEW

[6] = molecular target: Fibroblast growth factor 2 (Homo sapiens) (UniProt P09038); assay: FGF2 binders on small-molecule microarrays, primary screen, biochemical, small-molecule microarray, 635/667 nm fluorescence (AID 1133); conditions: small-molecule microarray binding, FGF2, fluorescence 635/667; higher = more signal
Fibroblast growth factor 2 (Homo sapiens), sequence (P09038 whole entry, looked up): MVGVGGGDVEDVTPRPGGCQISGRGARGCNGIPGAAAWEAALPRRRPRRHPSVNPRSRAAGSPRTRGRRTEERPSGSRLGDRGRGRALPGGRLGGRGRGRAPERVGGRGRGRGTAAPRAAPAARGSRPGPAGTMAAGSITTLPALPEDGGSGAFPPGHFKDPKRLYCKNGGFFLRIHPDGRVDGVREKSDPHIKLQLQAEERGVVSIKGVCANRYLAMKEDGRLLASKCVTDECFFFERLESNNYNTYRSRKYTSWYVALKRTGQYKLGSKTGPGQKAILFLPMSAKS

[7] = mitochondrial membrane potential change in A549 cells, profiling panel, cell-based, JC-1 fluorescence, basal, 24 h, 100 nL (AID 1138); conditions: higher = more signal;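 note: A549 lung adenocarcinoma cells under basal conditions with no added stimulus; test concentration not given here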
[8] = tested on: Lefty1; assay: Lefty1 binders on small-molecule microarrays, primary screen, biochemical, small-molecule microarray, 635/667 nm fluorescence (AID 1139); conditions: small-molecule microarray binding, fluorescence 635/667; higher = more signal
[9] = tested on: wheat germ agglutinin (Triticum aestivum), Alexa647-labelled; assay: wheat germ agglutinin binders on compound microarrays, profiling panel, artefact control for SMM control-protein annotation, biochemical, small-molecule microarray, 635/667 nm fluorescence (AID 1140); conditions: WGA-A647 binding, 635 nm fluorescence, higher = more signal;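 note: score merges 667 nm feature emission with signal to noise over triplicate slides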
[10] = molecular target: Luciferin 4-monooxygenase (Photinus pyralis) (UniProt P08659); assay: firefly luciferase enzyme inhibitors, primary screen, biochemical, luminescence, purified enzyme, 2006 set (AID 1141); conditions: SteadyGlo luminescence, 30 min, higher = more signal, called active from +8 up or from −8 down;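 note: cell-free assay with purified firefly luciferase at 100 ng per well in PBS; test concentration not given here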
Luciferin 4-monooxygenase (Photinus pyralis), sequence (P08659 whole entry, looked up): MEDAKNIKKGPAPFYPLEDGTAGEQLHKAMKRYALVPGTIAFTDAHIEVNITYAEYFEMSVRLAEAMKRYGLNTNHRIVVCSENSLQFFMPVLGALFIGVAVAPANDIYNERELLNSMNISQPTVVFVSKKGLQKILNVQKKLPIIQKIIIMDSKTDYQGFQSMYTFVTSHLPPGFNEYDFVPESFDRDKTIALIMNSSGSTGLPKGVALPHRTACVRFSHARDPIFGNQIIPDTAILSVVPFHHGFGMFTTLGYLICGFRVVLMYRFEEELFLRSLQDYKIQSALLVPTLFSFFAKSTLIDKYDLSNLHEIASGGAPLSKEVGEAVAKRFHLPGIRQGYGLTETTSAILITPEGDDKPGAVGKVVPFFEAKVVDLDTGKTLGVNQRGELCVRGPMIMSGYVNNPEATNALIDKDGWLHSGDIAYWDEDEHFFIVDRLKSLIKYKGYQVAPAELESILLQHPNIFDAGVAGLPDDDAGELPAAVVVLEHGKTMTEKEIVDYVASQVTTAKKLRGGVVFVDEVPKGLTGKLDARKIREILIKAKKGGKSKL

[11] = tested on: Wnt5a (protein binding on small-molecule microarray); assay: Wnt5a binders on small-molecule microarray, primary screen, biophysical, 635/667 nm fluorescence (AID 1142); conditions: 635 nm fluorescence, higher = more signal;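 note: fluorescence read at 667 nm with signal to noise per printed feature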
[12] = cell viability in Huh7 cells, primary screen, cytotoxicity control for HCV replication inhibitor project, CellTiter-Glo luminescence, basal, 48 h (AID 1143); conditions: Huh7 HCV replicon, higher = more signal, called active from +8 up or from −8 down;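 note: Huh7 hepatoma cells carrying a hepatitis C replication reporter with no stimulus; test concentration not given here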
[13] = P. aeruginosa biofilm formation inhibitors, primary screen, PAO1 strain, BacTiter-Glo luminescence, LB-PBS (AID 1144); conditions: 12 h, higher = more signal
[14] = CREB reporter modulators without forskolin, primary screen, cell-based, PC12, CRE-LacZ reporter, unstimulated (AID 1145); conditions: no forskolin, luminescence, 4.5 h, higher = more signal, called active from +8 up or from −8 down
[15] = CREB reporter modulators under forskolin, primary screen, cell-based, PC12, CRE-LacZ reporter, forskolin-stimulated (AID 1146); conditions: luminescence, 4.5 h, higher = more signal, called active from +8 up or from −8 down;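 note: PC12 cells with 6xCRE LacZ reporter stimulated by forskolin 10 µM; beta-galactosidase reporter signal reflecting CREB driven transcription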
[16] = molecular target: Streptavidin (Streptomyces avidinii) (UniProt P22629); assay: streptavidin binders on small-molecule microarray, primary screen, artefact control for SMM compound annotation, biophysical, 635/667 nm fluorescence (AID 1147); conditions: streptavidin binding, higher = more signal;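 note: signal reflects streptavidin binding to arrayed compounds as a control protein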
Streptavidin (Streptomyces avidinii), sequence (P22629 whole entry, looked up): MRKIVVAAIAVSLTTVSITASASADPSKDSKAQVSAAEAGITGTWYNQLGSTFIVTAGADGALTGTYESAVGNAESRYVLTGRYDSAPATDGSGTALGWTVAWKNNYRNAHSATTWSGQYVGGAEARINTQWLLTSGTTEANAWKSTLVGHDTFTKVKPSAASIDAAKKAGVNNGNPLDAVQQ

[17] = small-molecule binders of probe aInhba, primary screen, biochemical, small-molecule microarray, 635/667 nm fluorescence (AID 1148); conditions: higher = more signal;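 note: score merges 667nm spot fluorescence with signal-to-noise for antibody binding to printed compounds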
[18] = molecular target: Torsin-1A (Homo sapiens) (UniProt O14656); assay: torsin A binders from cell lysate, primary screen, small-molecule microarray, wild-type, 635/667 nm (AID 1149); conditions: COS7 hTOR1A-WT lysate, 635 nm fluorescence, higher = more signal
Torsin-1A (Homo sapiens), sequence (O14656 whole entry, looked up): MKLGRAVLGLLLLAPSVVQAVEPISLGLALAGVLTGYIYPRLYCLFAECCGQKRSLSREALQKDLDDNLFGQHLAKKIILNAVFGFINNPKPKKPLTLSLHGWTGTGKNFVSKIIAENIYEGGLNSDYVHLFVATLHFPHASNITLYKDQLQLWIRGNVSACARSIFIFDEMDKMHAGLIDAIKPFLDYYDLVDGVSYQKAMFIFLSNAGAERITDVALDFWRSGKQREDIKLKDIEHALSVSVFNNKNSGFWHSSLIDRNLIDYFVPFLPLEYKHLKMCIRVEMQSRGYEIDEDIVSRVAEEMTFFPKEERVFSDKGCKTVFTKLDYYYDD

[19] = molecular target: Torsin-1A (Homo sapiens) (UniProt O14656); assay: small-molecule binders of mutant TOR1A in lysate, primary screen, cell lysate, small-molecule microarray, COS7 lysate, 635/667 nm fluorescence (AID 1150); conditions: COS7 hTOR1A mutant lysate, 635 nm fluorescence, higher = more signal;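 note: score pools 667 nm emission and signal to noise measuring lysate protein binding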
[20] = tested on: Sonic hedgehog protein (Shh); assay: small-molecule binders of Shh protein, primary screen, biochemical, small-molecule microarray, 635/667 nm fluorescence (AID 1151); conditions: small-molecule microarray binding, 635 nm fluorescence; higher = more signal;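 note: Shh protein binding to compounds spotted on small-molecule microarray slides; score combines spot fluorescence intensity with signal-to-noise across triplicate slides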

Row | Compound | composite z-score [1] | composite z-score [2] | composite z-score [3] | composite z-score [4] | composite z-score [5] | composite z-score [6] | z-score [7] | composite z-score [8] | composite z-score [9] | z-score [10] | composite z-score [11] | z-score [12] | z-score [13] | z-score [14] | z-score [15] | composite z-score [16] | composite z-score [17] | composite z-score [18] | composite z-score [19] | composite z-score [20]
1 | N#Cc1ccc(NN2C(C(O)c3c(F)cccc3Cl)C=CC3C(=O)N(c4ccccc4)C(=O)C32)cc1 (stereo not given) | 2.29 | 1.21 | 0.377 | 0.973 | 1.23 | 0.407 | -0.36 | -0.0219 | 0.997 | -0.671 (inactive) | 0.607 | 0.17 (inactive) | -1.11 (inactive) | 0.622 (inactive) | 0.201 (inactive) | 1.35 | 0.419 | 0.513 | 1.35 | 0.585
2 | [N-]=[N+]=NCc1ccccc1[C@@H]1OC(c2ccc(OCCCO)cc2)=N[C@]1(CCS(=O)(=O)c1ccccc1)C(=O)NCCN1CCOCC1 | 1.68 | 1.29 | 0.261 | 1.03 | 1.43 | 0.913 | 0.721 | 0.684 | 1.31 | -2.52 (inactive) | 0.808 | -0.31 (inactive) | -0.174 (inactive) | 1.24 (inactive) | -1.16 (inactive) | 0.81 | 0.285 | 2.1 | 1.9 | 0.615
3 | CN(C)CCCNC(=O)[C@@]1(c2ccc([N+](=O)[O-])cc2)CC(=O)N(C2CCCCC2)[C@@H]1c1ccc(CO)cc1I | 1.48 | 1.23 | 0.634 | 0.62 | 0.336 | 0.225 | -2.36 | 0.0773 | 0.701 | -0.907 (inactive) | -0.107 | -5.87 (inactive) | 0.262 (inactive) | 0.378 (inactive) | 0.519 (inactive) | 0.71 | -0.016 | 0.343 | 0.306 | 0.279
4 | COCCOC(=O)N1C(=O)[C@@]2(c3cc(C#CC4=CCCCC4)ccc31)[C@H](c1ccc(O)cc1)N1[C@H](c3ccccc3)[C@H](c3ccccc3)OC(=O)[C@H]1[C@@H]2C(N)=O | 0.711 | 1.08 | 0.334 | 0.644 | 1.32 | 1.57 | -0.858 | 1.23 | 0.766 | -1.37 (inactive) | 0.824 | -1.83 (inactive) | -0.591 (inactive) | 0.0695 (inactive) | 0.124 (inactive) | 0.17 | -0.598 | 0.0873 | 0.522 | 2.07
5 | CCN(CC)c1ccc(N2CC=CC34O[C@@H]5/C=C\CCCOC(=O)C5[C@H]3C(=O)N(CCO)[C@@H]4C2=O)cc1 (stereo not given in full) | 0.449 | -0.57 | -0.724 | -0.837 | -0.654 | -1.03 | -0.73 | -0.2 | -0.875 | -0.312 (inactive) | -0.6 | -0.117 (inactive) | 0.0243 (inactive) | 0.601 (inactive) | -0.462 (inactive) | -0.79 | -0.219 | -1.53 | -0.705 | 0.0512
6 | CN(C)C(=O)[C@@]1(Cc2ccccc2CN=[N+]=[N-])N=C(c2ccc(OCCCO)cc2)O[C@H]1c1ccccc1 | 2.77 | 1.18 | 0.995 | 0.941 | 0.761 | 1.34 | 0.0462 | -0.169 | 0.751 | 0.27 (inactive) | 0.522 | -2.54 (inactive) | 0.378 (inactive) | 0.629 (inactive) | -0.524 (inactive) | -0.154 | 0.7 | 0.209 | 0.681 | -0.221
7 | O=C(NCC(F)(F)F)[C@@H]1c2ccccc2C(=O)N(C2CCCCC2)[C@H]1c1ccc(CO)cc1 | -0.216 | 0.402 | -0.013 | 0.403 | 0.173 | -0.179 | 0.221 | -0.63 | 0.807 | -0.128 (inactive) | -0.107 | -1.51 (inactive) | 0.795 (inactive) | 0.299 (inactive) | -0.258 (inactive) | 0.0656 | -0.0422 | 0.252 | -0.287 | -0.376
8 | CCCC[C@H]1OB(O)C[C@H]2C1=C(COc1ccccc1)C[C@H]1C(=O)N(C)C(=O)[C@H]12 | -0.0391 | 0.0417 | -0.281 | -0.0052 | 1.24 | 0.473 | 0.284 | 0.576 | 0.0686 | -0.718 (inactive) | 0.195 | -0.348 (inactive) | 1.04 (inactive) | 1.77 (inactive) | 0.899 (inactive) | -0.385 | -0.0933 | -0.212 | 0.138 | 0.853
9 | C=C(CCCC)C(=O)CC[C@H](OC(C)=O)c1cccc(OCCO)c1 | -0.393 | -0.755 | 0.5 | -1.29 | -0.732 | -0.546 | -0.299 | -0.492 | -0.881 | 0.0336 (inactive) | -0.247 | -3.51 (inactive) | 0.428 (inactive) | 0.914 (inactive) | -0.057 (inactive) | -0.613 | -0.183 | -0.576 | -0.132 | 0.103
10 | C=CCNC(=O)[C@H]1[C@@H]2C(=O)O[C@@H](c3ccccc3)[C@@H](c3ccccc3)N2[C@@H](c2ccc(O)cc2)[C@]12C(=O)N(C(=O)OCCOC)c1ccc(C#CCNC(N)=O)cc12 | 1.05 | 0.898 | 0.0197 | 0.0703 | 1.44 | 1.58 | -0.531 | 0.713 | 1.03 | -0.0822 (inactive) | 0.415 | 0.621 (inactive) | 0.283 (inactive) | 0.0736 (inactive) | -0.036 (inactive) | -0.231 | 0.223 | 0.181 | -0.0483 | 1.55
